Assay outcomes as filed in PubChem.
HT1080NT lethal: kills 2HG-producing HT-1080-NT fibrosarcoma cells; 1.6% of 360,000 active; Potency, µM (series often up to 46.1 µM), inactives show at the highest dose activity, negative = less viability, usual class: cytotoxic; AID 686970; HT-1080-NT fibrosarcoma viability, CellTiter-Glo ATP luminescence, 48 h;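 also: NT is the 2HG producing partner of a matched IDH1 knockdown line; potency is read from the fitted curve at half-maximal effect; 0% = DMSO-treated cells and -100% = media-only wells without cells; nearly all actives have a fitted effect of over 55% in size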
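Compounds were tested in concentration-response format on HT-1080-NT cells for 48 hours at 37 degrees C. Cell viability came from CellTiter-Glo luminescence; curves were classified by r2, response magnitude and activity.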
ELG1 repair inh: blocks ELG1-dependent DNA repair in HEK293T cells; Potency, µM (highest dose often 46.1 µM), without a hit: top-dose activity change, negative = inhibition, usual class: inhibitors; HEK293T ELG1-luciferase reporter, luminescence, 16 h; DNA damage induced by 5-fluorouridine; 2.3% of 330,000 active; AID 504467; also: potency is read from the fitted curve at half-maximal effect; nearly all actives have a fitted effect of over 55% in size
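Cells (2,000 per well) received 5-fluorouridine plus test compound or DMSO and were incubated 16 hr at 37 °C, 5% CO2. Luciferase activity was read by luminescence 30 min after ONE-Glo addition; signal suppression marked inhibition of damage-induced ELG1 function.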
TDP1 cell noCPT: qHTS for Inhibitors of human tyrosyl-DNA phosphodiesterase 1 (TDP1): qHTS in cells in absence of CPT; Potency, µM (highest dose often 46.2 µM), for inactives: top-dose activity change, negative = growth inhibition, usual class: inhibitors; DT40 Tdp1-/- hTDP1 cells, no CPT, ATP luminescence, 48 h; 15% of 420,000 active; AID 686978, 2013; also: potency is read from the fitted curve at half-maximal effect; nearly all actives have a fitted effect of over 55% in size
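Cells were dispensed at 400 per well, compounds added by pin tool, plates incubated ≥48 hr at 37 °C, then CellTiter-Glo added for 30 min at room temperature before luminescence reading. Line: DT40 Tdp1-/- complemented with hTDP1; camptothecin omitted.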
DT40 TDP1 CPT: growth inhibition of DT40 Tdp1-/-;hTDP1 cells with camptothecin (screen for TDP1 inhibitors). chicken DT40 Tdp1-/-;hTDP1 cells + 20 nM CPT, ATP luminescence, 48 h. Potency, µM (titrated, usually from 46.2 µM), inactives show at the highest dose activity change, negative = growth inhibition, usual class: inhibitors. 12% of 420,000 active; also: potency is read from the fitted curve at half-maximal effect; nearly all actives have a fitted effect of over 55% in size
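Chicken DT40 Tdp1-/- cells stably complemented with human TDP1 were seeded at 400 cells/well in medium containing 20 nM camptothecin, exposed to pin-transferred compounds, and grown at 37 °C for at least 48 hr. Viability was read as ATP luminescence.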
HT1080 IDH1KD tx: HT-1080 IDH1 knockdown cell toxicity (counter line); 2% of 360,000 active; Potency, µM (titrated, usually from 46.1 µM), for inactives: at the top dose activity, negative = toxicity, hits mostly cytotoxic; HT-1080 IDH1 knockdown viability, ATP luminescence, 48 h;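 also: potency is read from the fitted curve at half-maximal effect; 0% = DMSO wells and -100% = cell-free medium wells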
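In this qHTS, HT-1080 cells depleted of IDH1 are exposed for 48 h at 37 °C to compound titrations. Toxicity is scored from CellTiter-Glo luminescence, with DMSO as full viability and medium alone as none.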
IL1B secr inh: inhibitors of inflammasome signaling (IL-1 beta secretion). 4.7% of 360,000 active. THP-1 LPS/ATP IL-1B secretion, AlphaLISA, 16 h; active compounds read low. AID 743279. activity change, % at 57.5 µM; in the data active = activity change below about -50%; inconclusive = mostly about -30% to -49%
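THP-1 cells pretreated 1 hr with compounds (up to 57.5 uM final), then stimulated with LPS (250 ng/mL final) plus ATP (1.25 mM final); secreted IL-1B measured by AlphaLISA after 16 hr, decreased signal indicating inhibition.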
Numbers without * were called inactive; ! = repeats disagree. Rows were chosen to be rich in hits. Some 19% of all compounds tested hit in one or more screens of this group. Unless noted, calls follow the shape of the dose curve; as a rule, active = well fitted curve in the direction sought with a large enough effect; inconclusive = small, poorly fitted or top-dose-only effect, or another doubt; inactive = no such curve, though single readings can be large; an effect the other way counts as inactive or inconclusive. Unless noted, % is scaled to controls: 0 for no effect and ±100 for the full control effect.

CCCCCCN1C[C@H](O)[C@@H](n2cc(C3CC3)nn2)C[C@@H]1c1ccccc1 was read as HT1080NT lethal 2%, TDP1 cell noCPT 23µM*, DT40 TDP1 CPT inconclusive, HT1080 IDH1KD tx -1% and IL1B secr inh 23.
`CC(=O)NC(=S)Nc1ccc(NC(=O)COc2ccc(C(C)C)cc2)cc1` gave HT1080NT lethal -16%, ELG1 repair inh 8%, TDP1 cell noCPT -22%, DT40 TDP1 CPT -4%, HT1080 IDH1KD tx -12% and IL1B secr inh 54.
`CC(/C=N\NC(=O)Cn1c(C)nc2ccccc21)=C\c1ccccc1` gave HT1080NT lethal 8.2µM*, ELG1 repair inh 3%, TDP1 cell noCPT 8.2µM*, DT40 TDP1 CPT 8.2µM*, HT1080 IDH1KD tx 21µM* and IL1B secr inh -3.
CCOc1cc(CNCc2ccc3c(c2)OCO3)ccc1OC was read as HT1080NT lethal -17%, ELG1 repair inh 1%, TDP1 cell noCPT -21%, DT40 TDP1 CPT -20%, HT1080 IDH1KD tx -8% and IL1B secr inh -12.
Screening O=C1S/C(=C\C=C\c2ccco2)C(=O)N1c1ccccc1 returned HT1080NT lethal inconclusive, ELG1 repair inh inconclusive, TDP1 cell noCPT 23µM*, DT40 TDP1 CPT inconclusive, HT1080 IDH1KD tx inconclusive and IL1B secr inh -78*.
CCOc1ccccc1NS(=O)(=O)c1ccc2oc(=O)c3ncn(C)c3c2c1 was read as TDP1 cell noCPT -6% and DT40 TDP1 CPT -17%.
`COc1ccc(-c2coc3c(C(=O)NCc4ccco4)cccc23)c(C)c1` gave HT1080NT lethal 18µM*, TDP1 cell noCPT inconclusive, DT40 TDP1 CPT 18µM*, HT1080 IDH1KD tx inconclusive and IL1B secr inh -26.
`Cc1cccc(C)c1NC(=O)c1nc(S(=O)(=O)Cc2ccccc2F)ncc1Cl` gave TDP1 cell noCPT 5µM* and DT40 TDP1 CPT 1.3µM*.
Screening CCN(CC)Cc1nc2c(c(=O)[nH]1)C1(CCCC1)Cc1ccccc1-2 returned HT1080NT lethal 9%, ELG1 repair inh -2%, TDP1 cell noCPT inconclusive, DT40 TDP1 CPT 21µM*, HT1080 IDH1KD tx -21% and IL1B secr inh 5.
CCCOc1ccc(C(=O)C(c2ccccc2)N2CCOCC2)cc1 (stereo not given) was read as HT1080NT lethal -2%, ELG1 repair inh 0%, TDP1 cell noCPT inconclusive, DT40 TDP1 CPT inconclusive, HT1080 IDH1KD tx -4% and IL1B secr inh -3.
`CCOC(=O)c1ccc(CNCc2ccccc2)cc1` gave HT1080NT lethal 5%, ELG1 repair inh inconclusive, TDP1 cell noCPT inconclusive, DT40 TDP1 CPT -9%, HT1080 IDH1KD tx 19% and IL1B secr inh 0.
`CCc1nnc(NC(=O)Cc2cc(OC)c(OC)c(OC)c2)s1` gave HT1080NT lethal -1%, ELG1 repair inh -9%, TDP1 cell noCPT -7%, DT40 TDP1 CPT 9%, HT1080 IDH1KD tx -4% and IL1B secr inh 65.
For Cc1c(Nc2cc(N3CCOCC3)c3nonc3c2[N+](=O)[O-])c(=O)n(-c2ccccc2)n1C the results were ELG1 repair inh 2%.
CN=c1scc(-c2ccc([N+](=O)[O-])cc2)n1/N=C/c1ccco1 was read as HT1080NT lethal 17%, ELG1 repair inh inconclusive, TDP1 cell noCPT -11%, DT40 TDP1 CPT 11%, HT1080 IDH1KD tx inconclusive and IL1B secr inh -10.
`Cc1cc(Cl)ccc1OCC(=O)N(Cc1ccco1)Cc1ccccc1F` gave TDP1 cell noCPT 16µM* and DT40 TDP1 CPT inconclusive.
CCOC(=O)c1cnn(-c2ccc(C(=O)Nc3cccc(C(C)=O)c3)cc2)c1N was read as TDP1 cell noCPT inconclusive and DT40 TDP1 CPT 2.1µM*.
`Cc1ccc(NS(=O)(=O)c2c(C)nc3sc(C)cn3c2=O)c(C)c1` gave TDP1 cell noCPT 18µM* and DT40 TDP1 CPT 18µM*.
Screening COc1ccc([C@@H]2CC(=O)c3c(O)cc(O)cc3O2)cc1O returned HT1080NT lethal 49%, ELG1 repair inh inconclusive, TDP1 cell noCPT inconclusive, DT40 TDP1 CPT inconclusive, HT1080 IDH1KD tx 19% and IL1B secr inh 15.
`COc1ccc(NC(=O)c2oc3ccc(S(=O)(=O)N4CCC5(CC4)OCCO5)cc3c2C)cc1` gave HT1080NT lethal inconclusive, ELG1 repair inh 5.8µM*, TDP1 cell noCPT inconclusive, DT40 TDP1 CPT 16µM*, HT1080 IDH1KD tx -28% and IL1B secr inh -19.
`NCCNC[C@@H]1COC2(CCCCCCCCCCC2)O1` gave HT1080NT lethal 15µM*, ELG1 repair inh inconclusive, TDP1 cell noCPT 23µM*, DT40 TDP1 CPT inconclusive, HT1080 IDH1KD tx inconclusive and IL1B secr inh -68*.
`CC1(C)CC(=O)C=C(N2CCN(C3=CC(=O)CC(C)(C)C3)CC2)C1` gave ELG1 repair inh 5%.
FC(F)(F)c1ccccc1NC(=S)Nc1cccc2cnccc12 was read as HT1080NT lethal 8%, ELG1 repair inh inconclusive, TDP1 cell noCPT inconclusive, DT40 TDP1 CPT inconclusive, HT1080 IDH1KD tx 20% and IL1B secr inh 23.
COc1cc(Nc2ncc3c(n2)CCN(C(=O)Nc2ccc(C(C)C)cc2)C3)cc(OC)c1OC was read as HT1080NT lethal 21µM*, TDP1 cell noCPT 12µM*, DT40 TDP1 CPT inconclusive, HT1080 IDH1KD tx 18µM* and IL1B secr inh -3.
For O=C(Cn1ncc2c3ccccc3n(Cc3ccc(Cl)cc3)c2c1=O)NC1CCCCCC1 the results were TDP1 cell noCPT -20% and DT40 TDP1 CPT 3%.
